# Compounds without any hit were thinned out: in the full panel of roughly 83,000, 20% have a hit.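 Method: cells in 96-well plates; compound added at one concentration; 48 h incubation; percent growth measured; values under 10 scored active.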 A number with no mark means an inactive call. The source made the active and inactive calls.
# Experiments:
# Experiment in all cases: NCI-60 one-dose screen, 48 h (100 = growth as untreated, 0 = no growth, -100 = all killed)
# Settings in all cases: 10 µM unless noted
# [1] = test system: SK-MEL-2 melanoma
# [2] = test system: EKVX NSCLC
# [3] = test system: SN12C renal
# [4] = test system: UO-31 renal
# [5] = test system: TK-10 renal
# [6] = test system: ACHN renal
# [7] = test system: CAKI-1 renal
# [8] = test system: A498 renal
# [9] = test system: CCRF-CEM leukemia
# [10] = test system: MOLT-4 leukemia
# [11] = test system: SR leukemia
# [12] = test system: RPMI-8226 leukemia
# [13] = test system: OVCAR-8 ovarian
# [14] = test system: OVCAR-5 ovarian
# [15] = test system: OVCAR-4 ovarian
# [16] = test system: SK-OV-3 ovarian
# [17] = test system: IGROV1 ovarian
# [18] = test system: OVCAR-3 ovarian
# [19] = test system: HS 578T breast
# [20] = test system: NCI/ADR-RES ovarian
SMILES,growth [1],growth [2],growth [3],growth [4],growth [5],growth [6],growth [7],growth [8],growth [9],growth [10],growth [11],growth [12],growth [13],growth [14],growth [15],growth [16],growth [17],growth [18],growth [19],growth [20]
Cc1csc(Nc2nc(-c3cccc(Cl)c3)nc(C(Cl)(Cl)Cl)n2)n1,83.7%,4.21% (active),84.1%,39.6%,3.91% (active),-21.7% (active),4.29% (active),-18.6% (active),95.5%,74%,58.9%,13.8%,58.6%,46.8%,70.1%,70.8%,83.1%,-18.4% (active),43.5%,51.6%
COCCn1cc(-c2nc(-c3cc4cccnc4n3C)cs2)c2cc(OC)ccc21,56.3%,24.8%,73%,51%,19.5%,64.2%,74.5%,46.6%,28.8%,48.5%,31%,41%,48.9%,37.5%,8.84% (active),50%,28.4%,6.53% (active),56.8%,45.9%
Cc1ccc2c(c1)CC(O)CC1C(=O)N(CCO)CC(=O)N21 (stereo not given),86.2%,104%,100%,95.8%,88.6%,104%,92.6%,99.4%,104%,92.2%,87.3%,98.8%,101%,101%,113%,103%,112%,115%,103%,104%
COc1ccc(-c2nc3cc(C(=O)NC4CCCCC4)ccc3n2C2CCCCC2)cc1,92.4%,69.2%,96.4%,82.6%,91.5%,87%,89.2%,103%,94.4%,74.5%,51.2%,79.2%,107%,85.6%,86.6%,98.7%,101%,89.1%,105%,90.7%
C#CCOc1cccc(-c2ncnc3cc(NC(=O)CCl)ccc23)c1,-4.29% (active),11%,-65.8% (active),-93.7% (active),11.8%,-99.6% (active),-94.4% (active),59.4%,-15.6% (active),-6.64% (active),-11.5% (active),-38.1% (active),-5.91% (active),-47.3% (active),-25.6% (active),51%,-54.2% (active),-78.2% (active),17%,1.21% (active)
CC(C)(C)CC(C)(C)Nc1c(-c2c(O)c3ccccc3oc2=O)nc2sccn12,96.8%,105%,93.5%,83.6%,90.5%,99.8%,92.8%,118%,92.2%,101%,111%,97.7%,91%,97.5%,111%,87.2%,93.2%,109%,96.3%,98.3%
CC(CN)[C@@H]1CC[C@]2(CO)CC[C@]3(C)[C@H](CC[C@@H]4[C@@]5(C)CCC(NCCO)C(C)(C)[C@@H]5CC[C@]43C)[C@@H]12 (stereo not given in full),94.4%,73%,80.1%,69.7%,93.4%,95%,59.9%,87.2%,6.44% (active),18.3%,-21.5% (active),0.0868% (active),75.8%,84.2%,77.3%,100%,71.4%,53.1%,58.7%,91.1%
O=c1cc(-c2nccc3c2[nH]c2ccccc23)c2cc(Cl)ccc2o1,30.2%,62.1%,62.4%,58.1%,85.3%,47.3%,54.6%,31.8%,31.2%,44.3%,15.2%,39.3%,54.4%,111%,56.6%,41.3%,61.3%,7.46% (active),37.3%,33.4%
CCn1c2ccccc2c2cc(C(O)c3cccc4ncccc34)ccc21 (stereo not given),51.5%,59.3%,27.6%,11.9%,54.7%,27.9%,43%,8.73% (active),8.21% (active),13.5%,15.5%,-2.06% (active),20.8%,48.7%,45.4%,69.1%,19.1%,1.86% (active),21.3%,-53.2% (active)
[2H]C([2H])([2H])Oc1ccc(/C=C/C(=O)/C=C(O)/C=C/c2ccc(OC([2H])([2H])[2H])c(OC([2H])([2H])[2H])c2)cc1OC([2H])([2H])[2H],86.3%,53.1%,28.3%,11.4%,54.4%,40.2%,41.3%,116%,22.3%,60.6%,18.6%,6.79% (active),21.8%,71.6%,42.2%,39%,52.9%,37.2%,51.7%,41.5%
CC1(C)CC[C@]2(CO)CC[C@]3(C)[C@H](CC[C@@H]4[C@@]5(C)CC[C@H](O)C(C)(C)[C@@H]5CC[C@]43C)[C@H]2[C@H]1O,104%,106%,65.6%,114%,58.7%,77.2%,99.9%,91.5%,98.5%,86.3%,56.2%,100%,64.5%,114%,58.5%,92.3%,102%,74.7%,7.22% (active),80.8%
O=C(O)COc1ccc(F)cc1,99.6%,103%,98.1%,91.6%,91.4%,111%,94.7%,97.4%,104%,101%,103%,97.5%,102%,109%,116%,108%,107%,107%,128%,101%
CN(CCNc1ccc(C(=N)N)cc1)c1ccc(C(=N)N)cc1,90.4%,84.1%,39.3%,88.3%,94.1%,78.4%,62%,57.7%,7.18% (active),87.6%,66.7%,72.2%,80.8%,92%,96.2%,119%,36.7%,91.4%,101%,97.1%
CCCNNC(=O)c1ccc(CNC(=O)/C=C/c2ccccc2)cc1,45% [2.5 µM],55.2% [2.5 µM],52.8% [2.5 µM],22.4% [2.5 µM],-0.401% [2.5 µM] (active),10.1% [2.5 µM],23.1% [2.5 µM],-18.4% [2.5 µM] (active),27.3% [2.5 µM],15.3% [2.5 µM],30.8% [2.5 µM],18.9% [2.5 µM],20.7% [2.5 µM],18.1% [2.5 µM],63.2% [2.5 µM],8.72% [2.5 µM] (active),30.5% [2.5 µM],47.6% [2.5 µM],47.3% [2.5 µM],21% [2.5 µM]
